# Screening data from PubChem BioAssay.
# hDAT+cocaine – changed human dopamine transporter uptake under cocaine IC80; 1.3% of 110,000 active; LLC-PK1 hDAT cells, [14C]-dopamine uptake with cocaine IC80; actives deviate in either direction; B-score at 10 µM; Q01959; AID 449768;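 active = Z score or B-score, a plate-position-corrected score, falls beyond the plate's 99.7% confidence bounds, in either direction; inactive = both scores lie inside the 99.7% bounds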;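 note: scored against the spread of the other compound wells on the same plate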
# Target sequence (Q01959 whole entry, looked up): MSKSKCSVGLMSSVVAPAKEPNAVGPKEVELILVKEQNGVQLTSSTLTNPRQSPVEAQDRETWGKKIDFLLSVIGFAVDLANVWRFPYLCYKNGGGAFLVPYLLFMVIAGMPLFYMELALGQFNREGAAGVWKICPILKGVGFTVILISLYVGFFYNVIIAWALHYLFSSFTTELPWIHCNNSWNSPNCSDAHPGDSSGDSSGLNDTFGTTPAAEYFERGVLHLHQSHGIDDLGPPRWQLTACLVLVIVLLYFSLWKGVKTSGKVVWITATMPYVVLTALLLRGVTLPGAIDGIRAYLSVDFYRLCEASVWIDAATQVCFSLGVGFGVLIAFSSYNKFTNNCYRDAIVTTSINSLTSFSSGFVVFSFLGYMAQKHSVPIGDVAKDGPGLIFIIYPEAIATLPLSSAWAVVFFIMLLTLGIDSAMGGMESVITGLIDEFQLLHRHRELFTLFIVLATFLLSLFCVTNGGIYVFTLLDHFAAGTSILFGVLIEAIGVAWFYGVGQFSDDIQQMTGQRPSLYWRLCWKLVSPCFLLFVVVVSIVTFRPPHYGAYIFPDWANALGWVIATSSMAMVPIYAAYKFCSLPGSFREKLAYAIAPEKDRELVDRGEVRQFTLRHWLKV
# S1P2 ag – S1P2 (human) receptor agonism | O95136 | S1P2-expressing cell line, agonist reporter read-out | activation, % at 4.5 µM | 0.46% of 97,000 active; in the data active = activation above about 16%;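 note: 0% = vehicle low control and 100% = maximal reference agonist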
# GALR2 blocker – GALR2 (human) receptor antagonism. GALR2-expressing cells, antagonist mode. inhibition, % at 4 µM. 0.39% of 140,000 active;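 note: cells stimulated with galanin 1-16 at roughly its EC80; 0% = agonist challenge control and 100% = basal control without agonist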
# S1P2 blocker – antagonists of human S1P2 receptor; O95136; cell-based S1P2 antagonist assay, inhibition at 5 uM; inhibition, % at 5 µM; 0.21% of 97,000 active; in the data active = inhibition above about 45%;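 note: CRE beta-lactamase reporter cells expressing human S1P2 stimulated with S1P; 0% = agonist at EC80 alone and 100% = agonist plus reference antagonist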
# GALR2 agonist – GALR2 (human) receptor agonism; GALR2-expressing cells, agonist activation read-out; activation, % (no concentration beside the values); 0.48% of 140,000 active; AID 803; in the data active = activation above about 5%, passing the limit was not always enough;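 note: 0% = vehicle buffer wells and 100% = reference agonist at full effect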
# GALR2 ant conf – GALR2 (human) antagonism confirmed; GALR2-expressing cells, antagonist mode, inhibition; AID 866; 60% of 480 active; shares compounds with GALR2 blocker; inhibition, % at 4 µM;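 note: cells stimulated with galanin at about its EC80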
# BLA inhib ctr – beta-lactamase inhibition, GALR2 counterscreen | AID 867 | 36% of 480 active | shares compounds with GALR2 blocker | CHO NFAT-BLA reporter, beta-lactamase FRET, thapsigargin-stimulated | inhibition, % at 4.2 µM;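 active = inhibition above the mean inhibition across tested compounds plus 3 SD, cut at about 27% in these data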;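 note: 0% = 500 nM thapsigargin stimulated wells and 100% = unstimulated BSA only wells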
# An asterisk follows results filed as active; · = no result shown. Shown are actives, neighbours in structure and some others; about 2.1% of the full set was active somewhere. Cut-off read from the data, not from the text of the source, unless noted: active = inhibition above about 27%; inactive = the rest.
SMILES,hDAT+cocaine,S1P2 ag,GALR2 blocker,S1P2 blocker,GALR2 agonist,GALR2 ant conf,BLA inhib ctr
COc1ccc(OC)c(NC=C2C(=O)OC3(CCCCC3)OC2=O)c1,-0.991,-3.4,49.9*,-12.6,-0.5,4.9,5.5
COC(=O)c1ccccc1NC(=S)N(Cc1ccc2c(c1)OCO2)Cc1cc2cccc(C)c2[nH]c1=O,·,·,1.6,·,0.0,·,·
CC1(C)Cc2c(C#N)c(NCc3ccco3)nc(-c3ccco3)c2CO1,-0.635,·,4.0,·,-2.3,·,·
CCn1c2ccccc2c2cc(NC(=O)c3cc(OC)c(OC)c(OC)c3)ccc21,-0.869,5.0,28.7*,-12.6,0.6,42.5*,67.3*
CCOC(=O)C1(C)NC(c2ccco2)C2C(=O)N(c3ccc(C)cc3)C(=O)C21 (configuration not stated),1.55,-8.8,2.0,1.0,-2.2,·,·
Nn1cnnc1N/N=C/c1cc(Br)cc(Br)c1O,·,-0.6,31.2*,-9.9,-3.8,7.8,0.5
COc1ccc(OC)c(NS(=O)(=O)c2ccc(NC(C)=O)cc2)c1,-0.0992,-3.8,-7.4,-7.7,-2.9,·,·
COc1ccc(C(=O)c2sc3nc(-c4ccccc4)ccc3c2N)cc1,·,·,31.9*,·,-1.9,41.9*,48.7*
Cc1cc(Nc2cccc(F)c2)nc(NCc2ccccc2)n1,·,·,22.7,·,0.4,·,·
CC(C)Cc1nc(N2CCC(C(N)=O)CC2)c2nnn(Cc3ccccc3)c2n1,0.37,-3.8,-4.8,-2.9,-1.1,·,·
CC(C)NC(=O)c1ccc(-c2ccc(Cl)c(C(F)(F)F)c2)o1,-0.484,-3.7,2.2,-15.1,-1.1,·,·
CN(CCC#N)CC(=O)Nc1ccc(NC(=O)CN(C)CCC#N)cc1,-0.936,-6.8,-5.2,10.8,-1.9,·,·
N#Cc1cc2c(nc1SCC(=O)Nc1sc3c(c1C#N)CCC3)CCC2,-0.316,-3.2,5.4,10.4,-3.1,·,·
CCOC(=O)C1=C(O)c2ccccc2C(=O)/C1=C\c1ccc(C)cc1,·,·,29.9*,·,-0.9,15.0,13.8
N#Cc1ccc(-c2ccccc2)nc1SCC(=O)c1cc2ccccc2oc1=O,0.0804,-7.2,38.4*,30.5,-0.8,20.8,19.5
c1ccc(CN2CCN(C3=Nc4cccc5cccc3c45)CC2)cc1,-0.102,-0.8,-0.8,4.1,-2.7,·,·
COc1ccc(NC(=O)/C(Cl)=C(/Cl)S(=O)(=O)Cc2ccccc2)cn1,-0.271,-10.3,81.7*,104.0*,-2.3,92.0*,92.0*
O=C1c2cccc3c([N+](=O)[O-])ccc(c23)C(=O)N1c1ccccn1,-0.349,-8.0,34.3*,67.3*,2.1,49.0*,43.7*
O=C(CSc1nc(-c2ccccc2)cs1)N1CCc2ccccc21,-0.753,-5.4,-1.6,20.0,-0.1,·,·
COc1ccc(NS(=O)(=O)Cc2ccccc2Cl)cn1,0.809,-6.0,1.8,20.2,-0.3,·,·
CC(C)(C)c1ccc(CNc2ccc([N+](=O)[O-])cn2)cc1,·,·,14.7,·,-0.1,·,·
Cc1nn(C)c(C)c1N1C(=O)c2cccc3c(Br)ccc(c23)C1=O,-1.46,-6.8,29.1*,45.2,0.7,30.3*,18.3
CCC(C)NC(=O)C1=C(C)C(=O)OC12CCC(C)CC2 (configuration not stated),-0.749,·,13.0,·,-2.3,·,·
O=C1Nc2ccccc2/C1=C/C(=O)c1cccs1,-0.425,-6.8,27.2*,4.0,-2.9,30.2*,10.6
CCNc1nc(NCC)nc(C(=O)OCCO)n1,-0.508,-2.0,-5.6,6.5,-3.3,·,·
SMILES,hDAT+cocaine,S1P2 ag,GALR2 blocker,S1P2 blocker,GALR2 agonist,GALR2 ant conf,BLA inhib ctr
CCCCn1c(SCC2CCCO2)nc2cc(S(N)(=O)=O)ccc21 (configuration not stated),0.0773,-9.1,11.5,4.9,-2.6,·,·
CC(C)=CCc1c(O)cc(O)c2c(=O)c3c(CC=C(C)C)c(O)ccc3oc12,1.73,·,·,·,·,·,·
Cc1c(C(=O)Nc2ccncc2)sc2nc(-c3ccccc3)cn12,-0.01,·,27.6*,·,-0.3,16.6,7.6
COc1cc(CSc2nnnn2-c2ccc(C)cc2)cc(OC)c1OC,0.526,·,42.9*,·,-1.4,41.2*,14.4
Cc1ccccc1NC1=CC(=O)CC(C)(C)C1,-2.16,-4.1,7.5,-5.3,-2.5,·,·
CC(=O)c1c(C)nc(-c2ccc(Cl)cc2)nc1N=CN(C)C,0.271,-4.3,31.4*,-5.2,-3.0,20.0,11.5
Cc1cccc(CSc2cccc3cccnc23)c1,-0.666,-5.2,29.2*,29.2,-1.4,24.3,19.3
COc1ccc(NC(=O)CN2CCN(C3c4ccccc4-c4ccccc43)CC2)cc1,0.0929,-10.6,4.4,0.5,-0.2,·,·
Cc1ccc(S(=O)(=O)N/N=C\c2cn(-c3ccccc3)nc2-c2ccccc2)cc1,1.34,-5.3,0.0,-1.6,-3.4,·,·
Cc1cccc(S(=O)(=O)C(C#N)c2nc3ccccc3nc2N2CC(C)OC(C)C2)c1 (configuration not stated),-1.28,-5.6,28.4*,17.2,-0.1,1.9,-1.0
CCc1c(O)nc(SCC(=O)Nc2ccccc2OC)[nH]c1=O,0.216,-6.5,5.0,11.7,-1.8,·,·
CCCC(c1nnnn1Cc1ccco1)N1CCN(C2CCCC2)CC1 (configuration not stated),0.0123,·,69.5*,·,-1.8,6.8,27.3*
O=C1CCN2C=Nc3cccc4ccc1c2c34,0.406,-4.9,29.3*,2.9,-0.5,19.6,21.1
CN(C)c1ccc(NC2=C(Cl)C(=O)c3ccccc3C2=O)cc1,·,·,41.2*,·,-0.4,48.5*,8.9
O=c1c2ccccc2c2c(O)nc(-c3ccccc3)n2n1Cc1ccccc1,0.197,-8.6,-4.4,1.7,0.0,·,·
CCC1C/C(=C\c2cccnc2)C(=O)/C(=C/c2cccnc2)C1 (configuration not stated),·,·,36.2*,·,-2.6,45.7*,20.7
CCOC(=O)C1CCN(C2CC(=O)N(c3ccc(OCC)cc3)C2=O)CC1 (configuration not stated),0.0065,-0.8,-2.7,11.0,-2.8,·,·
Cc1ccc(-n2ncc3c(N4CCCC4)ncnc32)c(C)c1,-0.2,-1.3,-3.6,0.8,-2.5,·,·
CCN(CC)C(=O)COc1ccc(-c2nnc(N3CCCCC3)c3ccccc23)cc1,2.24,-1.7,-6.9,-1.9,0.1,·,·
Clc1cccc(Cl)c1/C=C/c1nc2ccccc2[nH]1,-0.0261,-3.7,27.4*,-5.0,-1.2,29.1*,11.7
N#Cc1cc2c(nc1SCc1nc3ccccc3[nH]1)CCC2,-1.04,0.2,27.6*,14.5,-0.5,30.3*,15.7
O=C1c2cccc3c([N+](=O)[O-])ccc(c23)C(=O)N1c1nccs1,0.496,-10.1,49.5*,50.8*,1.5,55.3*,34.6*
CCc1ccc2c(c1)C1(NN=C(c3cccc4ccccc34)S1)C(=O)N2 (configuration not stated),0.0217,-6.5,29.4*,27.0,0.9,13.4,10.2
O=C(OCc1nc2ccc(Cl)cc2n1CCO)c1ccccc1,·,·,5.6,·,-1.5,·,·
CC(C)OCCCNc1ncnc2c1[nH]c1ccccc12,1.35,-13.6,38.9*,37.2,-3.8,37.2*,12.5
Cc1cc(C(F)(F)F)nn1Cc1n[nH]c(=S)n1-c1ccc(F)cc1,·,·,62.8*,·,-1.2,4.5,5.0
